Molecules are shown by their SMILES. The whole screen tested about 47,000 compounds, of which about 140 (0.3%) were called active. For the sample, actives were picked, then their nearest neighbours and some compounds at random. A number with no mark means an inactive call. Cut-off read from the data, not from the text of the source: active = inhibition above about 30%; inactive = the rest.

The target in this test is Ubiquitin carboxyl-terminal hydrolase 7 (Homo sapiens) (UniProt Q93009). Kind of test: blocks human USP7 ubiquitin-rhodamine cleavage (AID 1645854). The conditions noted are these: purified USP7, Ub-rhodamine cleavage fluorescence; at 20 µM; stronger effect = higher value.
Chain of Ubiquitin carboxyl-terminal hydrolase 7 (Homo sapiens) (Q93009 whole entry, looked up): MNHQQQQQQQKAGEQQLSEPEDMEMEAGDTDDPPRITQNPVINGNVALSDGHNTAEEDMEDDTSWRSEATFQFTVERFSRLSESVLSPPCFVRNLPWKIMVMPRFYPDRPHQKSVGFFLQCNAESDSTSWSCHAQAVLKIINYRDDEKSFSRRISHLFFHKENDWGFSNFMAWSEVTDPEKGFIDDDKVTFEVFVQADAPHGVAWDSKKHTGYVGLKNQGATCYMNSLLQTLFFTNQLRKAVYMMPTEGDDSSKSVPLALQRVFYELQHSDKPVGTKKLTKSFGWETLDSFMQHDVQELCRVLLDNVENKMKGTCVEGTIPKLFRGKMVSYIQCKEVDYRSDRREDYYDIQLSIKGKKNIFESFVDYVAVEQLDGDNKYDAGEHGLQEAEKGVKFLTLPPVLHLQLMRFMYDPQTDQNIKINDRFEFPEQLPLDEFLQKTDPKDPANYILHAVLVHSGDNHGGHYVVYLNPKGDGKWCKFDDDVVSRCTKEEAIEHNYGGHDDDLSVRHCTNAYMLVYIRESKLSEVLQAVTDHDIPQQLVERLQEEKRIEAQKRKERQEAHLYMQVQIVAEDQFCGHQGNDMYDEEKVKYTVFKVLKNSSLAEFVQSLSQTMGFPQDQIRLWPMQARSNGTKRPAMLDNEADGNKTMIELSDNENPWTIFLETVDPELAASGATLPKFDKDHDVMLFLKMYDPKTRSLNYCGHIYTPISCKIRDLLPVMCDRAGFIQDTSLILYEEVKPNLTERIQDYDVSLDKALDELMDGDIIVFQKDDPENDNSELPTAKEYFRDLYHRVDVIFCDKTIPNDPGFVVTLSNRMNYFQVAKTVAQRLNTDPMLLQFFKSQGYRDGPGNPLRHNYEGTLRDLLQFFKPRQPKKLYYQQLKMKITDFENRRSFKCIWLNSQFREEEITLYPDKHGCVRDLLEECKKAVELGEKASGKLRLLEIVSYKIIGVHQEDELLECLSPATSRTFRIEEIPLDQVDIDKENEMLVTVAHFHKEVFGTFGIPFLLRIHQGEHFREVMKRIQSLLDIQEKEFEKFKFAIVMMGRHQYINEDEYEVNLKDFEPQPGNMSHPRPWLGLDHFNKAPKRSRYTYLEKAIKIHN
For `CCc1cnc(N2CCC3(CCN(C(=O)c4cccnc4)C3)CC2)nc1`, the inhibition is 1.31%. With `CNS(=O)(=O)c1ccc(CNC(=O)c2cc(-c3ccc(C)cc3)no2)cc1` the figure was 4.58%; with `CCCN1CCN(Cc2nc3nc(C)cc(N4CCCC4)n3n2)CC1`, 0.57%; with `Cn1ccc(-c2cc(C(=O)NCCc3ccccn3)c3ccccn23)n1`, 0.582%. With `CSc1cccc(NC(=O)CCn2c(=O)c3cccn3c3ccccc32)c1` the figure was 5.36%. The same measure for `O=C(C1CCN(c2cnc3nccnc3c2)CC1)N1CCN(C2CCCCC2)CC1`: -29.4%; for `Cn1cc(C2=CCN(S(=O)(=O)c3cccc4cccnc34)CC2)c2cccnc21`: -2.34%. For the compound `Cn1c(CNC(=O)c2cn3ccccc3n2)nc2ccccc21`, the inhibition was -4.22%. With `O=C(CSc1ncnc2c1sc1cccc(F)c12)N1CCCCCC1` the figure was -136%. The same measure for `COc1ccc(-c2nonc2NC(=O)Cc2ccccc2)cc1OC`: -0.82%. The same measure for `O=C(CCN1CCOC(Cn2cncn2)C1)N1CCCCC1` (configuration not stated): 1.57%. Regarding `O=C(CN1C(=O)[C@@H]2CCCN2c2ncccc21)NCc1ccccc1F`, the inhibition was -0.124%. With `Cn1c(=O)n(C2CCN(CCc3ccccc3)CC2)c2ncncc21` the figure was 2.05%. On to `CCc1cc(C(=O)NC2CC(C)(C)Cc3nc(N4CCCC4)ncc32)no1` (configuration not stated), for which the inhibition is -17.3%.

As for `Cc1cc(O)c(=O)cc2c1C[C@H]1CC(C)(C)/C=C/C[C@@]3(C)Oc4cc(=O)c(O)cc(C)c4C[C@@H]3C[C@H](O)[C@]1(C)O2`, the inhibition was 32.8% (active).

For the compound `CC(C)C(=O)N[C@@H](CO)[C@H](O)c1ccc([N+](=O)[O-])cc1`, the inhibition was 0.416%.

On to `CCOC(=O)c1noc2nc(C)n(Cc3nc(-c4ccccc4)oc3C)c(=O)c12`, for which the inhibition is 1.79%. For `COc1c(O)c2c3c(c1O)C(=O)[C@@]1(O)C(=C3C(C)=CC2=O)O[C@@H](C)C1(C)C`, the inhibition is -76.3%. With `Cc1cccc(NC(=O)Cc2nc(C)c(C(=O)NC3CC3)s2)c1C` the figure was -0.0337%; with `Cc1cccc(S(=O)(=O)N(CC(=O)N(C)Cc2ccccc2)Cc2ccccc2)c1`, -0.03%; with `O=C1[C@H]2Cc3c([nH]c4ccccc34)CN2C(=O)CN1CC(O)c1ccccc1` (some centres not stated), -145%. The same measure for `CSc1cccc(NC(=O)CC(=O)Nc2ccc3nc4n(c(=O)c3c2)CCCCC4)c1`: 1.86%. With `Cc1ccc(-c2cn3ccn(-c4ccc(C)cc4C)c(=O)c3n2)cc1` the figure was 6.15%; with `Cc1ccccc1CNC(=O)CCc1nc2ccccc2c(=O)n1C`, -6.78%; with `Cc1ccccc1COC(=O)C1CCN(C2=NS(=O)(=O)c3ccccc32)CC1`, -0.994%. `O=C(c1cc(=O)[nH]c2ccccc12)N1CCN(Cc2cn3ccccc3n2)CC1`: the inhibition is -8.75%. The same measure for `Cc1ccc(S(=O)(=O)N2CCN(C(=O)CN3CCc4ccccc43)CC2)cc1`: -5.22%; for `Cn1nc(C(=O)N2CCOCC2)c2c1CN(Cc1cccnc1)CC2`: -1.02%; for `O=C(CN1CCCCC1)N[C@@H]1C[C@H]2Oc3ccccc3N[C@H]2[C@@H]1O`: 3.93%. With `CCc1ccc(-n2c(=O)c3ccccc3n(CC(=O)NCCC3=CCCCC3)c2=O)cc1` the figure was 8.71%; with `CC(=O)NC(Cc1ccccc1F)C(=O)NC1CCN(C(=O)C2CC2)CC1` (configuration not stated), 1.1%; with `Cc1nc2sccn2c1CN1C[C@@H](c2ccccn2)[C@@]2(CCCCC(=O)N2)C1`, 5.2%.

What is called inhibition is the relative decrease from the control value, in per cent.
